Screening results: PubChem BioAssay, National Center for Advancing Translational Sciences (NCATS)
D2 ag-1 = HTS Assay for Allosteric Agonists of the Human D2 Dopamine Receptor: Primary Screen for Agonists; hit rate 0.53% among 340,000; activation, % at 2 µM; AID 485358, 2010; D(2) dopamine receptor (Homo sapiens), P14416; HEK293 T-REx D2 cells, calcium flux agonist mode;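 active = activation over 3 SD above normal in the single-dose calcium agonist read, cut at about 30% in these data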
Target sequence (P14416 whole entry, looked up): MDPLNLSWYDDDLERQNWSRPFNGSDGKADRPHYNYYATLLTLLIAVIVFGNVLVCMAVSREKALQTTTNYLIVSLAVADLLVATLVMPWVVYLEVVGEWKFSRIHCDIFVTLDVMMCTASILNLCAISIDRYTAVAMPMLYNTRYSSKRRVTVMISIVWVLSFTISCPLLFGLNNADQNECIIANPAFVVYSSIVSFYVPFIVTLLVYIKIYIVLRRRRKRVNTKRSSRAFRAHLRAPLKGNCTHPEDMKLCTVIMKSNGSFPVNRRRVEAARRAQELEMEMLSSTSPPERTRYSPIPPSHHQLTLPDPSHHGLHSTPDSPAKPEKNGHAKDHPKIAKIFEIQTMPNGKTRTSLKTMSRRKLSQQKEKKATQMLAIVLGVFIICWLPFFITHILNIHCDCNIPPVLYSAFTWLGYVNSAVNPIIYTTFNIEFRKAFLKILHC
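HEK293 Trex D2 cells, tetracycline-induced, o/n 30 C 5% CO2; no-wash Ca dye, RT 30–90 min; 10-cycle baseline, 23 nl cpd added, kinetic Ca read 180 s; agonist hits = positive Ca response.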
D2 ag-2 = Beta-Arrestin HTS for Positive Allosteric Modulators of the Human D2 Dopamine Receptor: Agonists; DiscoveRx PathHunter D2 beta-arrestin, luminescence, 90 min; 100% = 57 uM dopamine signal; activation, % (test concentration not listed); hit rate 0.084% among 360,000; in the data active = activation above about 40%
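Agonist mode: compounds alone added to overnight-plated D2 PathHunter cells for 90 min at 37 C, with 57 uM final dopamine (EC100) defining full response. Beta-arrestin recruitment detected by chemiluminescent reagent, read after 1 h at ambient temperature.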
D2 PAM-1 = Beta-Arrestin HTS for Positive Allosteric Modulators of the Human D2 Dopamine Receptor: Potentiators | D(2) dopamine receptor (Homo sapiens), P14416 | DiscoveRx D2 beta-arrestin cells, luminescence, 90 min; 100% = 57 uM dopamine signal | potentiation, % (test concentration not listed) | hit rate 0.23% among 360,000; in the data active = potentiation above about 50%
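PathHunter beta-arrestin assay in DiscoveRx D2 cells. Compounds were added with an EC20 of dopamine (50 nM final) for 90 min at 37 deg C. Luminescence was read 1 h after detection reagent, with 57 uM dopamine as the EC100 control.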
D2 PAM-2 = HTS Assay for Positive Allosteric Modulators of the Human D2 Dopamine Receptor: Primary Screen for Potentiators; D(2) dopamine receptor (Homo sapiens), P14416; HEK293 T-REx D2, calcium flux, EC20 dopamine potentiation; potentiation, % at 10 µM; hit rate 0.34% among 340,000;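 active = potentiation over 3 SD above the plate norm, cut at about 30% in these data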
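Potentiation of an EC20 dopamine calcium response is measured in a force-coupled, tetracycline-inducible Hek293 Trex D2 line. Compound-only kinetic reads over 180 s flag agonists before dopamine addition.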
D2 antag = HTS Assay for Allosteric Antagonists of the Human D2 Dopamine Receptor: Primary Screen for Antagonists | inhibition, % at 10 µM | AID 485344, 2010 | HEK293 TREx D2 cells, calcium flux, dopamine EC80 | hit rate 2% among 340,000; in the data active = inhibition above about 30%; inactive = below that, where a call was filed
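In this primary screen, negative modulation is detected by tracking calcium flux after an EC80 dopamine challenge in inducible HEK293 T-REx D2 cells preexposed to test compound for 180 s.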
Each line names hits and unclear results; the compound was inactive in the other large screens; ! = repeats disagree. Only some compounds are listed: those with a hit (about 2.4% of all), similar ones and a draw of the others.

COc1cc(C(=O)O/N=C(\N)Cc2ccc([N+](=O)[O-])cc2)cc(OC)c1OC	D2 ag-2 inconclusive, D2 PAM-1 inconclusive
COc1ccc(-c2nc(NC(=O)c3[nH]c(C)c(C(C)=O)c3C)sc2C)cc1	D2 PAM-2 30.8
NC(=O)CC(NC(=O)c1cccc(Br)c1)c1ccc(NCC2CC2)c([N+](=O)[O-])c1 (stereo not drawn)	D2 antag 38
CN(C)CCNc1ncnc2c1sc1nc(-c3ccccc3)c3c(c12)CCCC3	none
COc1ccc(NS(=O)(=O)c2ccc(N/N=C(\C)c3ccncc3)c([N+](=O)[O-])c2)cc1	D2 antag 79
CC1CN(S(=O)(=O)c2ccc(F)cc2)C(C)N1C(=O)N1CCOCC1 (stereo not drawn)	D2 antag 32.1
CC(C)c1ccccc1NC(=S)N1CCN(Cc2ccc3c(c2)OCO3)CC1	D2 antag 33
CCOc1ccccc1NC(=O)COC(=O)c1ccccc1SCC(=O)N1CCCC1	none
N=c1c(C(=O)NCc2ccco2)cc2c(=O)n3ccccc3nc2n1Cc1ccccc1	D2 antag 38
S=C(Nc1ccc2c(c1)OCO2)NC1CCN(Cc2ccccc2)CC1	D2 antag 59
COc1ccc2c(C)c(CCC(=O)NCCc3ccc(OC)c(OC)c3)c(=O)oc2c1	none (no result: D2 ag-2, D2 PAM-1, D2 antag)
Cc1nn(-c2ccc(Cl)cc2)c2sc(C(=O)N3CCN(c4ccccn4)CC3)cc12	D2 PAM-2 32
O=C(NCC(c1cccnc1)N1CCOCC1)c1cccs1 (stereo not drawn)	D2 antag 34
CC(C)N(c1ccccc1)c1ccc(NC(=O)COC(=O)CCN2C(=O)c3cccc([N+](=O)[O-])c3C2=O)cc1	D2 ag-2 inconclusive, D2 PAM-1 60.9
CCc1ccc(C2CC(c3ccccc3)n3ncnc3N2)cc1 (stereo not drawn)	D2 antag 42
Cc1cc(C)c(C)c(OCCCCN2CCCCC2)c1	D2 antag 55
CCOC(=O)C1(CCc2ccccc2)CCN(C(=O)CN2CCOC2=O)CC1	D2 antag 37
O=C(CSc1nnc(-c2ccc(Cl)cc2)n1-c1ccc(Cl)cc1)N/N=C/c1ccco1	none
CC(=O)c1cccc(NC(=O)CN2C(=O)CN(C)C(=O)c3ccccc32)c1	none (no result: D2 ag-2, D2 PAM-1, D2 antag)
Cc1ccc(/C=N/NC(=O)CSc2nnc(-c3ccc(Cl)cc3)n2-c2ccc(Cl)cc2)o1	D2 PAM-1 84
CN(CCOc1cccc(C(F)(F)F)c1)Cc1ccccc1	none (no result: D2 ag-1, D2 PAM-2, D2 antag)
CCOCCCNS(=O)(=O)c1ccc(NC(=O)C2CC(=O)N(c3ccc(C)cc3)C2)cc1 (stereo not drawn)	none
Cc1ccc(C(C)C)c(OCCCNCc2cccnc2)c1	none
CCn1c(=O)c([N+](=O)[O-])c(NCCN(C)C)c2ccccc21	D2 antag 59
COC(=O)c1sccc1NC(=O)Nc1ccc(Cl)c(Cl)c1	D2 antag 44
CCCCN(CC)Cc1ccc(CNS(=O)(=O)c2cc3c(cc2Cl)NC(=O)CO3)o1	none (no result: D2 ag-2, D2 PAM-1, D2 antag)
CCCn1c(SCC(=O)N2CCN(C(=O)c3ccco3)CC2)nc2ccccc2c1=O	D2 antag 31
COCc1ccc(CN2CCC(C(=O)Nc3cccc(-c4cccc(Cl)c4)c3)CC2)o1	D2 antag 34
CCOc1cc2[nH]c(=S)n(Cc3ccc(C(=O)NCCN(CC)CC)cc3)c(=O)c2cc1OCC	D2 antag 50
Cc1ccc(OCCOCCN2CCCCC2)c([N+](=O)[O-])c1	none
COc1ccccc1OC(=O)CCN1c2ccccc2Sc2ccccc21	none
CCN(CC)c1nn2c(=O)c(C(=O)NCc3ccc(F)cc3)cnc2s1	none (no result: D2 ag-1, D2 ag-2, D2 PAM-1, D2 antag)
CCN(C(=O)c1ccc2c(c1)OCO2)C1CCS(=O)(=O)C1 (stereo not drawn)	D2 antag 38.5
Cc1ccc2ncc3c(-c4ccc(F)cc4)nn(CC(=O)Nc4ccccc4C)c3c2c1	none (no result: D2 ag-2, D2 PAM-1, D2 antag)
CCOc1ccccc1NC(=O)CCc1nc(-c2cccc(C)c2)no1	none (no result: D2 ag-2, D2 PAM-1, D2 antag)
CN(C)CCn1cnc2c(c1=N)C(c1ccccc1)c1ccc3ccccc3c1O2 (stereo not drawn)	D2 antag 62
COc1ccc(OC)c(S(=O)(=O)Nc2ccc(O)c3ccccc23)c1	D2 ag-2 inconclusive, D2 PAM-1 89
COC(=O)c1ccccc1NC(=O)c1cc2ccccc2o1	none
CC(=O)Nc1nonc1-c1nnc(SCC(=O)Nc2ccc(F)cc2F)n1-c1ccccc1	none (no result: D2 ag-2, D2 PAM-1, D2 antag)
O=C1C2C3C=CC(C4CC34)C2C(=O)N1/N=C/c1cccs1 (stereo not drawn)	D2 PAM-1 61
CCCn1cnc2c(=O)oc3ccccc3c21	D2 antag 38.9
COc1cccc(NC(=O)CCc2c(C)nc3nc(CNC(=O)c4cccc(F)c4)nn3c2C)c1	none
C=CCN(CC=C)CCOc1ccccc1F	none
COc1cccc(OC)c1Cn1nnc2c(=O)[nH]c(C3CCN(C(=O)c4ccccc4)CC3)nc21	none (no result: D2 ag-2, D2 PAM-1, D2 antag)
Cc1ccc2nc(NCC(=O)O)nc(-c3ccccc3)c2c1	none
COc1ccc(CCN2C(=O)N(c3ccc(C)cc3)C(=O)C2CC(=O)Nc2ccc(OC)cc2)cc1 (stereo not drawn)	none (no result: D2 ag-2, D2 PAM-1, D2 antag)
CCOc1ccc(Oc2ccccc2NC(=O)C2=COCCO2)cc1	D2 antag 37
N/C(=N\OC(=O)c1ccc2c(c1)OCO2)c1cccnc1	D2 ag-2 inconclusive, D2 PAM-1 79.1
Cc1ccc(C(=S)N2CCN(Cc3ccccc3)CC2)cc1	D2 antag 65
CCC(C)NC(=O)C1CCN(C(=O)c2ccccc2)CC1 (stereo not drawn)	none
Cc1nc2ccccc2c(C)c1C(=O)c1ccccc1	D2 antag 30.1
COCCCN1C(=O)C(CC(=O)NCCc2ccccn2)CC(C(=O)N2CCOCC2)=C1C (stereo not drawn)	none (no result: D2 ag-1, D2 PAM-2, D2 antag)
CCCn1cc(S(=O)(=O)c2ccccc2)c(=O)c2cc(F)c(N3CCCC(C)C3)cc21 (stereo not drawn)	none (no result: D2 ag-2, D2 PAM-1, D2 antag)
COc1ccc(CCN(C)C(=O)C2CCN(Cc3ccc(C)cc3)CC2)cc1OC	D2 antag 47.1
Oc1ccc(NCc2ccccc2OCc2ccccc2F)cc1	D2 PAM-1 115
COc1ccc(NC(=O)CCCn2c(=O)c3sccc3n(Cc3ccc(C)cc3C)c2=O)cc1	none (no result: D2 ag-1, D2 PAM-2, D2 antag)
Cc1cc(C)c2c(=O)c3c(oc2c1)C(=O)N(CCCOC(C)C)C3c1ccccc1F (stereo not drawn)	none (no result: D2 ag-2, D2 PAM-1, D2 antag)
Cc1cc2cc(CCNC(=O)C(=O)c3c[nH]c4ccccc34)c(=O)[nH]c2cc1C	none
Cn1c(CN2CCCC2)nc2cc(NC(=O)COc3ccc(Cl)cc3)ccc21	D2 antag 41
CCC(=O)N1CCc2cc(S(=O)(=O)NCCC(=O)Nc3cc(C)ccc3OC)ccc21	none (no result: D2 ag-2, D2 PAM-1, D2 antag)
CC(=O)Nc1cccc(NC(=O)CSc2nnc(Cc3cccn3C)n2-c2ccc(F)cc2)c1	D2 antag 49
COc1cc(-c2nc3sccn3c2Nc2cccc(C)c2)ccc1O	none (no result: D2 ag-2, D2 PAM-1, D2 antag)
CCNC(=S)NC1CC2CCCC(C1)N2Cc1ccc(C)cc1 (stereo not drawn)	D2 antag 82
